BAZ2B inh: blocks human BAZ2B | AlphaScreen BAZ2B-H3K14Ac peptide displacement | Potency, µM (top dose mostly 114 µM), most hits filed as inhibitors | 360,000 tested, 4.4% active | AID 504333; note: nearly all actives have a fitted effect of over 60% in size
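Multi-concentration screen (max 110 uM) measuring displacement of acetylated histone H3 peptide from BAZ2B by AlphaScreen, using 50 nM protein, 50 nM peptide and 10 ug/mL streptavidin donor plus Ni-chelate acceptor beads.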
JMJD2A Tudor: blocks the human JMJD2A Tudor domain; AID 504339; AlphaScreen JMJD2A-Tudor / H3K4me3 peptide binding; Potency, µM (series often up to 114 µM), most hits filed as inhibitors; 390,000 tested, 4.4% active; O75164; note: nearly all actives have a fitted effect of over 50% in size
HP1b binding inh: blocks HP1-beta chromodomain binding to methylated histone tails; AlphaScreen HP1-beta / biotin-H3K9me3 peptide binding; P83916; 390,000 tested, 0.56% active; Potency, µM (titrated, usually from 114 µM), actives largely listed as inhibitors; note: nearly all actives have a fitted effect of over 70% in size
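HP1-beta protein (50 nM final) preincubated 30 min at room temperature with biotinylated H3(1-18)K9me3 peptide (50 nM) in PBS pH 7.4, 0.01% Tween-20, then compound added for 30 min. AlphaScreen streptavidin donor/nickel chelate acceptor beads (10 ug/mL final), 30 min dark, luminescence read.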
KAT2A inh: inhibitors of human GCN5L2 histone acetyltransferase | GCN5L2 HAT assay, ThioGlo1 CoA-SH fluorescence | 390,000 tested, 0.21% active | Q92830 | Potency, µM (highest dose often 58.9 µM), hits mostly inhibitors
Target sequence (Q92830 whole entry, looked up): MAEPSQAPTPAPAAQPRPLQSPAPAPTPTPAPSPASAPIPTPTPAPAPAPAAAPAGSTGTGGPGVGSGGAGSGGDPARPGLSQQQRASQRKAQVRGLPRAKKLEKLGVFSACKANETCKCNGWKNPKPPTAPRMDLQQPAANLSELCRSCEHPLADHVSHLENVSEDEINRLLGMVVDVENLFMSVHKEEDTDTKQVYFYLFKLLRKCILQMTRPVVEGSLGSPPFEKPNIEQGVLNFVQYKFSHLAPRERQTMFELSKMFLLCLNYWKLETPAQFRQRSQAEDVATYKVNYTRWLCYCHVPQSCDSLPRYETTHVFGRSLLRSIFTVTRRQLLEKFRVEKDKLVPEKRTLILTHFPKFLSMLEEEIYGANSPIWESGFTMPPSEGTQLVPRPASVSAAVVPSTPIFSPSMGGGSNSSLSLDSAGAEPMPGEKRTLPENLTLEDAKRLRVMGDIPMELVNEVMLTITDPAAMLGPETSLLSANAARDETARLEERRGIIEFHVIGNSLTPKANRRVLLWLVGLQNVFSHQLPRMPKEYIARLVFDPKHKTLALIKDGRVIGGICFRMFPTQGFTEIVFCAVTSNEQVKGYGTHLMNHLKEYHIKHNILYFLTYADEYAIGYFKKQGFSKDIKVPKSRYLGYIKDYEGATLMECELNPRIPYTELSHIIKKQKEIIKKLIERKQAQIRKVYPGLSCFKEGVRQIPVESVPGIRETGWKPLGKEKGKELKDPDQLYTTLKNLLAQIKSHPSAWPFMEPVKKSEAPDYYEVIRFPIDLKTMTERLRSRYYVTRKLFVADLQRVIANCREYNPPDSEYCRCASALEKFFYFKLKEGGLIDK
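GCN5L2 (20nM final) in 50mM HEPES, 0.1mM EDTA pH 7.5, 0.01% Tween-20 was preincubated 15 min at room temperature with compound, then given ThioGlo1 (50uM), H3(1-25) peptide (75uM) and acetyl-CoA (70uM); CoA-thiol fluorescence (Ex340/Em540) was read at 0 and 20 min.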
PI5P4K alpha inh: PI5P4K alpha (human) kinase inhibition. AID 652105. P48426. 330,000 tested, 1.2% active. max response, %. PI5P4Kalpha enzyme, ADP-Glo luminescence, 60 min; hits give low values; active = max response of -50% or lower; inconclusive = between -30% and -50%; inactive = -30% or higher; note: value at the top dose of about 77 µM
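PI5P4Kalpha ADP-Glo assay; 5 microM ATP final; 60 min RT reaction; HEPES pH 7.4/EGTA/CHAPS, 5% DMSO; controls lacking substrate or enzyme; luminescent end-point.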
PLK1 PBD inh: PLK1 (human) polo-box domain binding inhibition; Plk1 PBD binding of FITC phosphopeptide, fluorescence polarization; P53350; AID 720504; Potency, µM, usual class: inhibitors; 360,000 tested, 2.8% active; note: series mostly up to about 57 µM; nearly all actives have a fitted effect of over 65% in size
Hits are given with their value; n = inactive; u = inconclusive; x = no result shown; [ ] = remark or other dose. Only some compounds are listed: those with a hit (about 7% of all), similar ones and a draw of the others. Unless noted, calls come from the whole dose curve; as a rule, active = well fitted curve in the direction sought with a large enough effect; inconclusive = small, poorly fitted or top-dose-only effect, or another doubt; inactive = no such curve, though single readings can be large; an effect the other way counts as inactive or inconclusive.

SMILES	BAZ2B inh	JMJD2A Tudor	HP1b binding inh	KAT2A inh	PI5P4K alpha inh	PLK1 PBD inh
O=C(NNC(=O)c1cc2cc3ccccc3nc2s1)c1cccc(Cl)c1	n	50.1µM	n	n	u	n
COC(=O)C1=C(c2ccccc2)c2ccccc2S(=O)(=O)N1CC(=O)Nc1cc(C)ccc1C	n	n	n	n	x	x
O=[N+]([O-])c1nn(-c2ccc3c(c2)OCCO3)n(O)c1=NCc1ccc(F)cc1Cl	n	n	n	n	n	n
CC(=O)Nc1ccc(SCC(=O)N(C)CC(=O)Nc2ccccc2Cl)cc1	x	n	n	n	n	7.52µM
COc1ccc(-c2c(=O)n(OC)c3ccccc3[n+]2[O-])cc1OC	n	n	n	n	n	u
COc1ccc(OCCn2cncn2)cc1	56µM	7.9µM	n	n	n	n
Cc1ccc(S(=O)(=O)n2cccc2/C=C/[N+](=O)[O-])cc1	x	x	x	x	n	7.5µM
COc1ccc(C(CC(=O)N2CCOCC2)c2c(OC)cc(OC)c3ccc(=O)oc23)cc1 (stereo not drawn)	n	n	n	n	n	n
O=C1/C(=C\c2ccc(Br)o2)SC(=Nc2ccccc2)N1c1ccccc1	8.9µM	25µM	n	n	x	n
Cc1cc(SCNC(=O)c2ccccc2)ncn1	n	28µM	u	n	x	n
CC1(C)C(C(=O)OCC(Cl)(Cl)Cl)N2C(=O)C(NC(=O)Cc3ccccc3)C2S1=O (stereo not drawn)	u	n	n	n	n	u
O=C1COc2ccc(C(=O)CCl)cc2N1	n	n	n	n	n	1.9µM
CCc1n[nH]c(=S)n1/N=C/c1cc(OC)cc([N+](=O)[O-])c1O	n	5µM	u	u	-57	u
Cc1ccc(S(=O)(=O)N/N=C/c2ccc(O)c(O)c2)cc1[N+](=O)[O-]	n	u	n	n	n	n
COC(=O)c1c(NC(=O)Cc2coc3cc(C)ccc23)sc2c1CCC2	n	n	n	n	x	x
CCN(C(=O)CN1CCCCCC1)c1c(N)n(Cc2ccccc2)c(=O)[nH]c1=O	x	n	n	n	n	n
CCOC(=O)c1nc(NCc2ccccc2)sc1C	u	79.4µM	u	n	u	6.7µM
C/C(=N\Nc1ccc(Cl)cc1)c1ccccn1	u	u	n	n	x	n
Cc1cc(-c2n[nH]c(=S)n2/N=C/c2cccs2)n[nH]1	n	6.3µM	n	n	n	n
COc1ccc2c(c1)CC/C(=C\c1ccc(OC)c(Cn3nc(C)cc3C)c1)C2=O	u	89µM	n	n[0.501 µM]	n	n
COc1cccc(N2CCN(Cc3ncc(-c4ccccc4)o3)CC2)c1	n	n	n	n	n	n
COC(=O)c1cc(N=Nc2sc(N)nc2C)cc(C(=O)OC)c1	n	n	n	n	n	n
O=C(O)c1cccc(-c2noc(-c3ccccc3F)n2)c1	x	n	x	n	x	x
CN(Cc1c(C(=O)N/N=C/c2ccccc2)nnn1-c1nonc1N)C1CCCCC1	n	u	n	n	n	30µM
CNC(=O)C(=O)Nc1nc(C23CC4CC(CC(C4)C2)C3)cs1	n	n	n	n	n	30µM
SMILES	BAZ2B inh	JMJD2A Tudor	HP1b binding inh	KAT2A inh	PI5P4K alpha inh	PLK1 PBD inh
CCN(CC)C(=O)CC(c1ccc(N(C)C)cc1)c1c(OC)cc(OC)c2c(-c3ccccc3)cc(=O)oc12 (stereo not drawn)	20µM	31.6µM	u	n	n	n
O=C(O)c1cccc(-c2cccc(-c3nn4c(=O)cc(N5CCNCC5)nc4s3)c2)c1	x	n	x	x	x	x
Cc1cccc(N2CCN(C(=O)c3cnn(-c4cccc(Cl)c4C)c3C3CCNCC3)CC2)c1C	n	u	n	n	x	x
CCOc1ccc(CN2CCc3nc(N4CCN(c5ncccn5)CC4)ncc3C2)cc1OC	n	u	n	n	x	x
CCOC(=O)C1=C(CC)Nc2ccccc2N/C1=N\S(=O)(=O)c1ccccc1OC	n	n	n	n	n	n
Cc1ccc(OCCN(C)C)c([N+](=O)[O-])c1	u	8.9µM	u	n	n	n
C/C=C(\C)CN1CCN(c2ccc(C)cc2)CC1	25µM	7.1µM	n	u	n	n
c1ccc(CN2CCC(N3CCN(Cc4ccc5c(c4)OCO5)CC3)CC2)cc1	n	n	n	n	n	n
C/C(=N\NC(=O)c1ccccn1)C12CC3CC(CC(C3)C1)C2	50µM	u	n	n	x	n
Cc1cc(C(=O)NC(C)C2CC2)c(Cl)cc1Cl (stereo not drawn)	n	n	n	n	n	n
N=C1S/C(=C\c2ccc(-c3ccccc3C(=O)O)o2)C(=O)N1c1ccc2c(c1)OCO2	20µM	22.4µM	28.2µM	n	-74.2	26.7µM
Cc1ccc(S(=O)(=O)Nc2ccsc2C#N)cc1	u	n	n	n	n	n
Cc1ccc(/C=[N+](\[O-])c2ccc(N(C)C)cc2)c2nsnc12	32µM	25µM	28µM	n	n	u
O=C(NCCc1ccc(Cl)cc1)C1=CC=CN2CCS(=O)(=O)N=C12	n	n	n	n	n	n
S=C(N/N=C/c1ccccc1Cl)Nc1ccccc1	n	n	n	n	x	n
CCOC(=O)N1CCN(S(=O)(=O)c2ccc(OC)c(Br)c2)CC1	n	n	n	n	n	n
Cc1ccc(-c2ccccc2NC(=O)CS(=O)CC(=O)Nc2ccc(C)c(Cl)c2)o1 (stereo not drawn)	n	n	n	n	n	19µM
COc1ccc(N2CCN(C(=O)c3cn(C)c(=O)c4c3c3ccccc3n4C)CC2)cc1	44.7µM	u	n	n	x	n
COc1cc(OC)c2c(-c3ccccc3)cc(=O)oc2c1C(CC(=O)N1CCCC1)c1ccc(N(C)C)cc1 (stereo not drawn)	x	22.4µM	u	x	x	x
Cc1ccc(C2C(C(=O)c3cc4ccccc4o3)=C(O)C(=O)N2c2cc(C)on2)cc1 (stereo not drawn)	u	u	n	n	-52	19µM
Cc1csc(NC(=O)c2ccc(C)c([N+](=O)[O-])c2)n1	u	n	n	n	n	n
CCOc1ccc(NC(=O)c2sc3nc(N4CCOCC4)c4c(c3c2N)CCCC4)cc1	n	n	n	n	n	30µM
CCc1ccc(NC(=O)Cc2ccc(-n3cccc3)cc2)cc1	n	n	n	n	n	n
CCOC(=O)/C(C(=O)Nc1ccccc1Cl)=C1/NC(C)(C)Cc2ccccc21	n	n	n	n	x	n
